# From PubChem BioAssay (Tox21)
# Inconclusive results are not listed. Values without a mark were called inactive. The call rests on the fitted dose curve; in most records, active means well fitted inhibition curve with a large enough effect in the repeat runs; inconclusive means weak or mixed curves; inactive means flat fitted curve, though single readings scatter.
# Biological target: Luciferin 4-monooxygenase (Photinus pyralis) (UniProt P08659)
# Assay: qHTS assay to identify small molecule inhibitors of firefly luciferase (AID 1224835); further: nearly all actives have a fitted effect of over 25% in size
# Conditions: purified P. pyralis luciferase, luminescence inhibition; series mostly up to 115 µM; activity change, negative = inhibition: at the top concentration
# Text: U.S. Tox21 Program National Center for Advancing Translational Sciences [NCATS] NIH Chemical Genomics Center [NCGC] U.S. Environmental Protection Agency [EPA] National Institutes of Environmental Health Sciences [NIEHS] National Toxicology Program [NTP] U.S. Food and Drug Administration [FDA] Tox21 Assay Overview: Firefly (Photinus pyralis) luciferase is one of the most commonly used transcriptional reporters. Firefly luciferase reporter-gene assays are generally considered one of the most sensitive assay types (Wood, 1995; Wood, 1998). However, it was initially observed, in 1991, by Thompson et al., that compounds that resemble the substrates of firefly luciferase (FLuc) can act as competitive inhibitors of the enzyme, and that these compounds, upon interaction with luciferase in the cell, can actually stabilize the protein and increase its half-life. Previous profiling work by other groups to determine the prevalence of compounds that affect FLuc enzymatic activity (PubChem AID 411) identified that ~3% of the MLSMR library (then at ~72K) inhibited FLuc. […] Thus the Tox21 10K library is profiled for activity against FLuc using a biochemical assay of purified FLuc and KM concentrations of FLuc substrates (D-luciferin and ATP).
# These assay plates were then treated with 23nL of compound or DMSO using a Kalypsys pin tool, which allows for delivery of a 6-point interplate titration of each compound to the assay plate (quantitative HTS.) 1 uL of firefly luciferase mix (containing 50 mM Tris acetate, pH 7.6, 0.04 uM P. pyralis luciferase, 0.01% Tween, 0.05% BSA and dH2O) was then delivered by FRD to each well. Luciferase activity was then measured using a ViewLux CCD imager.
# On the % scale 0 is the no-effect control and ±100 the full control effect.
# Sequence of Luciferin 4-monooxygenase (Photinus pyralis) (P08659 whole entry, looked up): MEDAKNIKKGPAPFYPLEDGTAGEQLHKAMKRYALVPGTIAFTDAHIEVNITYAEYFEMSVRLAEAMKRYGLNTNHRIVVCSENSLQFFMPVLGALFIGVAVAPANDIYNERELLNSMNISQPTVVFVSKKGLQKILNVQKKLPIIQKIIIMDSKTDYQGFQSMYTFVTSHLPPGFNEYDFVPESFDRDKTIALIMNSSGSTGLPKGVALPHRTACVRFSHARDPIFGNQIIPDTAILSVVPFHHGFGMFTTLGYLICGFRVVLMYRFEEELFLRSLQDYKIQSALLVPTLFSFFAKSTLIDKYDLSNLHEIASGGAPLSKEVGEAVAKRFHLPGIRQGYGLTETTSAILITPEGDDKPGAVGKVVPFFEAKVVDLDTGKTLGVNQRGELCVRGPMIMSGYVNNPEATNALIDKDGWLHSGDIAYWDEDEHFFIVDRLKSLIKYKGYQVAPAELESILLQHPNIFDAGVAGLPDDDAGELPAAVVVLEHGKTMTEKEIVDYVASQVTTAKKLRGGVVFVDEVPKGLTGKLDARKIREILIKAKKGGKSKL
row,SMILES,"activity change, negative = inhibition"
1,OC[C@@H](O)[C@H](O)[C@@H](O)[C@@H](O)CO,0.464%
2,CCCCC[Si](OCC)(OCC)OCC,2.01%
3,OC(CCN1CCCCC1)(c1ccccc1)c1ccccc1,-0.0195% [at 52.9 µM]
4,CC(C)SCc1ccco1,1.14% [at 52.9 µM]
5,NC(=O)C1(N2CCCCC2)CCN(CCCC(=O)c2ccc(F)cc2)CC1,-0.395% [at 52.9 µM]
6,CC(=O)OCCCc1ccccc1,2.34%
7,F[Si-2](F)(F)(F)(F)F,5.83%
8,O=C(O)/C=C/c1ccccc1,-3.25%
9,CN(C1CCCCC1)S(=O)(=O)c1ccccc1N,-13.8%
10,O=C(c1ccc2c(c1)C(=O)OC2=O)c1ccc2c(c1)C(=O)OC2=O,-0.886%
11,CN[C@@H]1[C@@H](O)[C@@H](O[C@@H]2[C@H](O)[C@H](O[C@H]3OC(CN)=CC[C@H]3N)[C@@H](N)C[C@H]2N)OCC1(C)O (stereo not given in full),3.81% [at 52.9 µM]
12,Cc1ccccc1OCC1CO1 (stereo not given),-1.08%
13,O=C(Nc1cccc(C2=NCCN2)c1)Nc1cccc(C2=NCCN2)c1,-1.49% [at 23.6 µM]
14,CCOC(=O)CC#N,2.56%
15,C1CCN2C[C@@H]3C[C@@H](CN4CCCC[C@@H]34)[C@H]2C1,-0.29% [at 52.9 µM]
16,CCC(C)(C)C1CCC(=O)CC1,1.67%
17,CC(=O)OC(C)c1ccccc1 (stereo not given),3.36%
18,CCCCCCCCCCC,3.24%
19,C[C@H]1O[C@H](O[C@H]2[C@H](O)[C@@H](O)[C@@H](O[C@H]3[C@H](O)[C@@H](O)[C@H](O)O[C@@H]3CO)O[C@@H]2CO)[C@H](O)[C@@H](O)[C@@H]1N[C@H]1C=C(CO)[C@@H](O)[C@H](O)[C@H]1O,1.92% [at 52.9 µM]
20,O=c1cc(O)c(Cl)c[nH]1,10.6% [at 52.9 µM]

row,SMILES,"activity change, negative = inhibition"
1,NC(=O)NC(=O)Cc1ccccc1,-1.08% [at 52.9 µM]
2,O=[Si]=O,1.55%
3,CCCCCCCC/C=C\CCCCCCCC(=O)OC[C@@H](O)[C@H]1OC[C@H](O)[C@H]1O,2%
4,Cc1cc(O)c2c(c1)C(=O)c1cccc(O)c1C2=O,-3.51% [at 52.9 µM]
5,CCN(CCO)c1cccc(C)c1,-0.646%
6,O=C1OC(=O)c2cc(Oc3ccc4c(c3)C(=O)OC4=O)ccc21,-0.579%
7,O=c1[nH]c(=O)c2[nH]c(=O)[nH]c2[nH]1,-3.23% [at 10.5 µM]
8,COC(/C=C(\C)CCC=C(C)C)OC,-5.85%
9,CC(CC(=O)O)CC(C)(C)C (stereo not given),-0.0034%
10,CC(C)(CO)[C@@H](O)C(=O)NCCCO,1.68% [at 52.9 µM]
11,CCC(CO)CO,1.69%
12,C=C(C)C(=O)OC1CC(C)CC(C)(C)C1 (stereo not given),-0.698%
13,NS(=O)(=O)c1ccc(Cl)c(S(N)(=O)=O)c1,-0.697% [at 52.9 µM]
14,Nc1c(NC/C=C\COc2cc(CN3CCCCC3)ccn2)c(=O)c1=O,10.6% [at 23.6 µM]
15,CN[C@@H]1[C@H](O)[C@H](NC)[C@H]2O[C@@]3(O)C(=O)C[C@@H](C)O[C@H]3O[C@@H]2[C@H]1O,-6.11% [at 52.9 µM]
16,N#CCCOCCOCCC#N,-3.15%
17,CCOC(=O)C(C)(C)C,0.0321%
18,Cc1nc(C)nc(N2C[C@@H](C)N(c3ccnc([C@@H](C)O)n3)[C@@H](C)C2)n1,-5.89% [at 52.9 µM]
19,CC(C)c1ccccc1O,1.31%
20,CCCOC(=O)CCCCC(=O)OCCC,-2.5%
